What all share (assay): glycan array binding signal (z-score within array); higher = stronger binding
Holding throughout (conditions): glycan notation: IUPAC condensed, linker removed

In experiment [1] the target is GlcNAc(a1-4)Gal(b1-4)GlcNAc(b1-3)Gal(b1-4)GlcNAc(b1-3)Gal(b1-4)GlcNAc. The method, boiled down:
(§1)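 The binding signal is a Z-score computed within each array and averaged over linkers. Arrays of the same protein sequence at different concentrations or buffers were also averaged together. Data originate from 3228 arrays in the Consortium for Functional Glycomics database, kept only where the protein sequence was available.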

The target of experiment [2] is GlcNAc(b1-2)[GlcNAc(b1-4)]Man(a1-3)[GlcNAc(b1-4)][GlcNAc(b1-2)[GlcNAc(b1-6)]Man(a1-6)]Man(b1-4)GlcNAc(b1-4)[Fuc(a1-6)]GlcNAc. The method, boiled down: as §1
The target in experiment [3] is GlcNAc(b1-2)[GlcNAc(b1-6)]Man(a1-6)[GlcNAc(b1-2)Man(a1-3)]Man(b1-4)GlcNAc(b1-4)GlcNAc. The method, boiled down:
as §1

A further experiment deals with GlcNAc(b1-3)Gal. The method, boiled down:
as §1

Experiment [4] deals with GlcNAc(b1-3)Gal(b1-3)GalNAc. The method, boiled down:
as §1

Experiment [5] concerns the target GlcNAc(b1-3)Gal(b1-4)GlcNAc(b1-3)Gal(b1-4)GlcNAc(b1-2)[GlcNAc(b1-3)Gal(b1-4)GlcNAc(b1-3)Gal(b1-4)GlcNAc(b1-6)]Man(a1-6)[GlcNAc(b1-3)Gal(b1-4)GlcNAc(b1-3)Gal(b1-4)GlcNAc(b1-2)Man(a1-3)]Man(b1-4)GlcNAc(b1-4)[Fuc(a1-6)]GlcNAc. The method, boiled down: as §1
Experiment [6] addresses GlcNAc(b1-3)Gal(b1-4)GlcNAc(b1-3)Gal(b1-4)GlcNAc(b1-3)Gal(b1-4)GlcNAc(b1-3)Gal(b1-4)GlcNAc(b1-2)Man(a1-3)[GlcNAc(b1-3)Gal(b1-4)GlcNAc(b1-3)Gal(b1-4)GlcNAc(b1-3)Gal(b1-4)GlcNAc(b1-3)Gal(b1-4)GlcNAc(b1-2)Man(a1-6)]Man(b1-4)GlcNAc(b1-4)GlcNAc. The method, boiled down:
as §1

Experiment [7] concerns the target GlcNAc(b1-3)[GlcNAc(b1-6)]GalNAc. The method, boiled down:
as §1

Experiment [8] concerns the target GlcNAc(b1-4)GlcNAc(b1-4)GlcNAc(b1-4)GlcNAc(b1-4)GlcNAc. The method, boiled down: as §1
The target of experiment [9] is Man(a1-2)Man(a1-2)Man(a1-6)[Man(a1-3)]Man. The method, boiled down: as §1
Another experiment has as its target Man(a1-2)Man(a1-3)Man. The method, boiled down: as §1
In experiment [10] the target is Man(a1-2)Man(a1-6)[Man(a1-3)]Man(a1-6)[Man(a1-2)Man(a1-2)Man(a1-3)]Man(b1-4)GlcNAc(b1-4)GlcNAc. The method, boiled down: as §1
Experiment [11] has as its target Neu5Ac(a2-3)Gal(b1-3)GalNAc(b1-3)Gal(a1-4)Gal(b1-4)Glc. The method, boiled down:
as §1

The target of experiment [12] is Neu5Ac(a2-3)Gal(b1-3)GlcNAc(b1-6)GalNAc. The method, boiled down:
as §1

Experiment [13] concerns the target Neu5Ac(a2-3)Gal(b1-4)GlcNAc(b1-3)Gal(b1-4)GlcNAc. The method, boiled down:
as §1

The target in experiment [14] is Neu5Ac(a2-3)Gal(b1-4)[Fuc(a1-3)]GlcNAc(b1-3)GalNAc. The method, boiled down:
as §1

Experiment [15] addresses Neu5Ac(a2-6)Gal(b1-4)GlcNAc(b1-2)Man(a1-3)[GlcNAc(b1-4)][Neu5Ac(a2-6)Gal(b1-4)GlcNAc(b1-2)Man(a1-6)]Man(b1-4)GlcNAc(b1-4)GlcNAc. The method, boiled down: as §1
Experiment [16] addresses Neu5Ac(a2-6)Gal(b1-4)GlcNAc(b1-2)Man(a1-6)Man(b1-4)GlcNAc(b1-4)GlcNAc. The method, boiled down: as §1
In experiment [17] the target is Neu5Ac(a2-6)Gal(b1-4)GlcNAc(b1-3)Gal(b1-4)GlcNAc(b1-3)Gal(b1-4)GlcNAc(b1-2)Man(a1-3)[Neu5Ac(a2-6)Gal(b1-4)GlcNAc(b1-3)Gal(b1-4)GlcNAc(b1-3)Gal(b1-4)GlcNAc(b1-2)Man(a1-6)]GalNAc. The method, boiled down: as §1
For experiment [18], the target named is Neu5Ac(a2-8)Neu5Ac(a2-3)Gal(b1-3)GalNAc(b1-4)[Neu5Ac(a2-8)Neu5Ac(a2-3)]Gal(b1-4)Glc. The method, boiled down:
as §1

The target of experiment [19] is Neu5Ac(a2-8)Neu5Ac(a2-3)Gal(b1-4)Glc. The method, boiled down:
as §1

In experiment [20] the target is Neu5Ac(a2-8)Neu5Ac(a2-8)Neu5Ac(a2-3)[GalNAc(b1-4)]Gal(b1-4)Glc. The method, boiled down: as §1
Experiment [21] deals with Neu5Gc(a2-3)Gal(b1-3)[Fuc(a1-4)]GlcNAc. The method, boiled down:
as §1

Experiment [22] deals with Neu5Gc(a2-3)Gal(b1-4)[Fuc(a1-3)]GlcNAc. The method, boiled down: as §1

Shown is part of a subset that was picked to be rich in the strongest signals.

B1: SJCP3842 (Schistosoma japonicum) (protein)
chain: MFKMRIINLVNISTVLLLINLLQTKSRLVGKENGFMLTVSIYGAQLSDKMTSVPVSWTIDYEDPEKSAFKKLVTDSCDTFSEYVKSQIPKGSVDGQCTSHIFQRPGSGSGVSISLTLSFIYVDVTQPDTVALKTELEKHFANFVTIHSHKITQAQFRINQKAIVIPTGDKDAIDGSKWKIIAIIALVALAIVVIGGFIYICVK
Regarding B1, the “glycan array binding signal (z-score)” value was 2.47 in experiment [1]; 0.364 in experiment [2]; -0.597 in experiment [3]; -1.01 with GlcNAc(b1-3)Gal; -0.211 in experiment [4]; 1.43 in experiment [5]. Further, the “glycan array binding signal (z-score)” value was -0.488 in experiment [6]; -0.578 in experiment [7]; 0.984 in experiment [8]; -0.903 in experiment [9]; -1.03 in the experiment with Man(a1-2)Man(a1-3)Man; -0.995 in [10]. For the same molecule, the “glycan array binding signal (z-score)” value was 0.587 in experiment [11]; 1.36 in experiment [12]; 1.89 in experiment [13]; 2.37 in [14]; -0.194 in experiment [15]; 2.88 in [16]. The “glycan array binding signal (z-score)” value in experiment [17] was 4.64; in experiment [18], 3.14; in experiment [19], -1.34; in experiment [20] it was 0.881; in experiment [21] it was -0.715; in [22], 0.854.
